# Records with an inconclusive call do not appear. Active and inactive are the calls of the source. The calls were made as follows: active = hit-call score of the fitted dose curve at least 0.9, where 1 is the maximum; inconclusive = response in the unintended direction; inactive = score below 0.9.
# Read-out: Cytochrome P450 2C19 (Homo sapiens) (UniProt P33261)
# Assay: CLD_CYP2C19_6hr: CellzDirect (CLD) Gene Expression Assay for xenobiotic metabolism (CYP2C19) at 6 hours (AID 2283678)
# Procedure: CLD_6hr is a cell-based, multiplexed-readout assay that uses hepatocyte, a human liver primary cell, with measurements taken at 6 hours after chemical dosing in a 96-well plate.CLD_CYP2C19_6hr is one of 16 assay component(s) measured or calculated from the CLD_6hr assay. It is designed to make measurements of mRNA induction, a form of inducible reporter, as detected with chemiluminescence signals by Quantitative Nuclease Protection Assay (qNPA) technology.Data from the assay component CLD_CYP2C19_6hr was analyzed at the endpoint, CLD_CYP2C19_6hr, in the positive analysis fitting direction relative to DMSO as the negative control and baseline of activity. Using a type of inducible reporter, gain-of-signal activity can be used to understand changes in the reporter gene as they relate to the gene CYP2C19. Furthermore, this assay endpoint can be referred to as a primary readout. To generalize the intended target to other relatable targets, this assay endpoint is annotated to the cyp intended target family, where subfamily is xenobiotic metabolism.
# Human hepatocyte cultures were treated daily for two consecutive days with fresh dosing solutions containing appropriate concentrations of the 320 ToxCast chemicals (chemical identities were blinded to CellzDirect and other ToxCast collaborators), vehicle control (0.2% DMSO), and positive control inducers as summarized in Table 1. Due to the large number of treatment groups and chemicals examined, the ToxCast chemicals were divided into two groups (spanning two independent cultures of hepatocytes from separate donor preparations (Hu778: ToxCast plates 1 and 2; Hu776: ToxCast plates 3 and 4). Each preparation of human hepatocyte cultures was treated with respective vehicle control, medium only control, set of six positive controls/reference chemicals for the five hepatic receptor pathways, and a subset of eight of the ToxCast chemicals (indoxacarb, pyrithiobac-sodium, norflurazon, cyhalofop-butyl, methomyl, thiram, acetochlor, and propiconazole). These replicate data, coupled with internal replicates designed within the blinded ToxCast chemical library, provided additional data to evaluate interindividual differences between hepatocyte preparations and their potential impact on chemical profiles.Cell morphology and integrity were evaluated using phase-contrast microscopy as an indicator of hepatocyte cell health (Tyson & Green, 1987). Cultures for each treatment group (i.e., media, vehicle [0.2% DMSO], positive control inducers [multiple concentrations], and the ToxCast chemicals [multiple concentrations]) were observed and cell morphology was assessed relative to vehicle control cultures at each harvest time point (0, 6, 24, or 48 h). […] Images were evaluated at the conclusion of the study to assess changes in cell integrity and account for the effects of chemical exposure on uncharacteristic changes in concentration-dependent gene expression profiles. The results from these determinations of apparent cytotoxicity were annotated (yes/no) alongside the corresponding qNPA data for reference.At the conclusion of each treatment period, hepatocyte cultures (96-well) were washed with 1 volume of HBSS, lysed by addition of 25 ul ArrayPlate lysis buffer (HTG, Tucson, AZ), and 70 ul/well of Denaturation Oil, denatured by incubation at 95C for 10 min, and frozen at approximately -70C until analysis by nuclease protection assay (qNPA) (Roberts et al., 2007). For qNPA analysis, cell lysates were thawed at 50C for approximately 30 min, qNPA probes were added, and samples were incubated at 95C for 10 min to begin the detection process by denaturing the target RNA, dissociating the duplexes and secondary structure hybridization. At the conclusion of the hybridization period, S1 nuclease reagent was added to each sample to digest all nonprotected nucleotides at 50C for 60-90 min. […]
# Sequence of Cytochrome P450 2C19 (Homo sapiens) (P33261 whole entry, looked up): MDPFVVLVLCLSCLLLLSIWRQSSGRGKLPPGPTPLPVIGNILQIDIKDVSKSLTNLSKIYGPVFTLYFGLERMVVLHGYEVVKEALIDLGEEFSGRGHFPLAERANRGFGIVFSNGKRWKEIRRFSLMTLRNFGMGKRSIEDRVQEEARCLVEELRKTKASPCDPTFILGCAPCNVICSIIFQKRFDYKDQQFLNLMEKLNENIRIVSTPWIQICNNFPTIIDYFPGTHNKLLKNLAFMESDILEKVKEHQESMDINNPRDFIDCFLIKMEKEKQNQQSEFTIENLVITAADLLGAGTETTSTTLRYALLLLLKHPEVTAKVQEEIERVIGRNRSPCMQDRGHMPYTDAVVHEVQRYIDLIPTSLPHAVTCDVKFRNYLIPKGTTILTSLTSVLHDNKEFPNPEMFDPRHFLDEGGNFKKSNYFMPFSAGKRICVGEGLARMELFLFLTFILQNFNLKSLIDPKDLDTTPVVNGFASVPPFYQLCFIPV
SMILES,outcome,AC50
COP(=O)(NC(C)=O)SC (stereo unspecified),inactive,–
Nc1c(Cl)cc([N+](=O)[O-])cc1Cl,inactive,–
CC1(C(=O)Nc2ccc(O)c(Cl)c2Cl)CCCCC1,inactive,–
CCOP(=O)(SC(C)CC)N1CCSC1=O (stereo unspecified),inactive,–
CCOP(=S)(OCC)SCCSCC,inactive,–
COc1cccc(C(=O)NN(C(=O)c2cc(C)cc(C)c2)C(C)(C)C)c1C,inactive,–
CCc1cnc(C2=NC(C)(C(C)C)C(=O)N2)c(C(=O)O)c1 (stereo unspecified),inactive,–
CC1=NNC(=O)N(/N=C/c2cccnc2)C1,inactive,–
CN1COCN(Cc2cnc(Cl)s2)C1=N[N+](=O)[O-],inactive,–
O=[N+]([O-])c1cc(C(F)(F)F)c(Cl)c([N+](=O)[O-])c1Nc1ncc(C(F)(F)F)cc1Cl,inactive,–
CSc1nc(NC(C)C)nc(NC(C)C)n1,inactive,–
CNC(=O)ON=C(SC)C(=O)N(C)C,inactive,–
CCCOc1nn(C(=O)NS(=O)(=O)c2ccccc2C(=O)OC)c(=O)n1C,inactive,–
CON=C(C(=O)OC)c1ccccc1CON=C(C)c1cccc(C(F)(F)F)c1,inactive,–
CCCCOC(=O)[C@@H](C)Oc1ccc(Oc2ccc(C#N)cc2F)cc1,inactive,–
CN(C)C(=O)Nc1cccc(C(F)(F)F)c1,inactive,–
COP(=O)(OC)OC(Br)C(Cl)(Cl)Br (stereo unspecified),inactive,–
COc1cc(OC)nc(Sc2cccc(Cl)c2C(=O)O)n1,inactive,–

SMILES,outcome,AC50
CNC(=O)ON=C(C)SC,inactive,–
CCNc1nc(Cl)nc(NC(C)(C)C#N)n1,inactive,–
O=C(O)c1cc(Oc2ccc(C(F)(F)F)cc2Cl)ccc1[N+](=O)[O-],inactive,–
CCOP(=O)(OCC)Oc1cc(C)nc(C(C)C)n1,inactive,–
CC(C1CC1)C(O)(Cn1cncn1)c1ccc(Cl)cc1 (stereo unspecified),inactive,–
CCC(=O)Nc1ccc(Cl)c(Cl)c1,inactive,–
CCC(=NOC/C=C/Cl)C1=C(O)CC(C2CCOCC2)CC1=O (stereo unspecified),inactive,–
C[N+]1(C)CCCCC1,inactive,–
CNc1cnn(-c2cccc(C(F)(F)F)c2)c(=O)c1Cl,inactive,–
O=c1ccc(=O)[nH][nH]1,inactive,–
CCCCOC(=O)c1ccccc1C(=O)O,inactive,–
CC(C)N(C(=O)SCC(Cl)=C(Cl)Cl)C(C)C,inactive,–
CC(=NC#N)N(C)Cc1ccc(Cl)nc1,inactive,–
CCOC(=O)CC(SP(=O)(OC)OC)C(=O)OCC (stereo unspecified),inactive,–
Nc1nc(N)nc(NC2CC2)n1,inactive,–
CC[C@H](C)[C@H]1O[C@]2(C=C[C@@H]1C)C[C@@H]1C[C@@H](C/C=C(\C)[C@@H](O[C@H]3C[C@H](OC)[C@@H](O[C@H]4C[C@H](OC)[C@@H](NC)[C@H](C)O4)[C@H](C)O3)[C@@H](C)/C=C/C=C3\CO[C@@H]4[C@H](O)C(C)=C[C@@H](C(=O)O1)[C@]34O)O2,–,32.6 µM (active)
CC(Oc1cccc(Cl)c1)C(=O)O (stereo unspecified),inactive,–
CN(C)[C@@H]1C(=O)C(C(N)=O)=C(O)[C@@]2(O)C(=O)C3=C(O)c4c(O)cccc4[C@@](C)(O)[C@H]3[C@H](O)[C@@H]12,inactive,–
